Experiments:
Assay in all cases: PBM binding z-score (relative to random genomic background probes); higher = stronger binding; sequences stand for … in GC…GCGATTGACAGCGTAGAATGAAGG
[1] = test system: RARb homodimer (NR concentration 270 nM)
Procedure, shortened: (§1)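 Custom Agilent 4×180K protein-binding microarrays carried double-stranded probes. Their 34-nt variable regions held direct-repeat seeds, single-nucleotide variants, half-site ablations and random human genomic background sequences. Arrays were incubated 1 h with ligand-free nuclear receptor dimers in PBS pH 7.4, 2% milk, 0.02% Triton X-100, 1 mM DTT, 0.2 mg/mL BSA and 0.4 mg/ml salmon testes DNA. Antibodies against each partner (one per run) detected binding, and scanned fluorescence was regression-normalized. Binding z-scores use random background probes as reference.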

[2] = test system: RARg:RXRa (NR concentration 270 nM, RXRa partner concentration 90 nM)
Procedure, shortened: as §1

[3] = test system: RARg homodimer (NR concentration 270 nM)
Procedure, shortened: as §1

[4] = test system: RXRa DBDmut IVT, anti-RXR (DBD mutation: RXRa K156A/R161A, NR concentration 90 nM)
Procedure, shortened: as §1

[5] = test system: RXRa homodimer (NR concentration 180 nM)
Procedure, shortened: as §1

[6] = test system: THRa:RXRa (NR concentration 90 nM, RXRa partner concentration 90 nM)
Procedure, shortened: as §1

[7] = test system: THRa homodimer (NR concentration 90 nM)
Procedure, shortened: as §1

[8] = test system: VDR:RXRa (NR concentration 270 nM, RXRa partner concentration 90 nM)
Procedure, shortened: as §1

[9] = test system: VDR homodimer (NR concentration 270 nM)
Procedure, shortened: as §1

Sequence	PBM binding z-score [1]	PBM binding z-score [2]	PBM binding z-score [3]	PBM binding z-score [4]	PBM binding z-score [5]	PBM binding z-score [6]	PBM binding z-score [7]	PBM binding z-score [8]	PBM binding z-score [9]
ACAGACAGGTGAGTGAAGGTAACTGAGCTGGACG	0.0356	0.592	0.479	-0.622	0.511	1.75	-0.353	-0.202	-0.218
GGAACGACGGCATTCGAGTTGATAGCATGGCGAT	-1.09	-0.451	-0.127	-0.144	-0.39	-0.124	-1.19	-0.42	-0.259
ATATGTAGGTTACATCCGGGTCATTCACGCTATG	2.82	4	2.31	1.39	3.38	3.86	2.6	4.35	3.12
CCTAATAGTTGACCATAAGGGCAACCGAAGCTCG	2.04	1.61	1.18	0.375	0.786	2.02	0.988	0.926	0.915
GCTACTTGGTCAGTAAAAGGTCACACACCGGTCG	5.14	5.37	5.09	0.64	5.41	3.55	2.08	4.16	2.09
TTACCAAGGTGAAGATCGTTGATCCCTCTGTAGA	0.271	0.271	0.232	-0.349	0.567	1.58	0.0556	-0.031	-0.499
CGTCAAAGTTCAACTAAGGTGACGTAAAGCACGC	4.55	5.96	6.76	4.56	5.33	5.17	1.95	4.87	4.18
CCTCGGAGGACAGAAGGTCAGAGTTGTCCGCTTT	3.6	3.24	2.91	0.56	1.73	2.08	0.133	1.12	0.396
AGTCAAAGTTCAGGACGCGGTAACGTAAAGCACG	3.04	4.4	4.94	2.98	2.78	2.74	1.23	2.37	1.79
TAACCTAGGTCATGGGCCAGTATACCACGCGAAC	3.63	5.07	5.12	1.07	4.02	3.3	1.87	2.88	1.35
TAGCCTAGGTCATGCGGGCCAGTATTGTGTCGGC	3.12	3.74	4.11	0.382	2.52	3.05	1.08	2.92	0.379
CCTCGGAGGACATCAGGAGGTCAGAGCTGCCAGA	3.17	3.48	3.04	0.267	2.63	2.67	1.05	1.99	1.06
CGTCAACGTTCAAGGTAACGTAACAGAAAGCAGC	0.184	0.115	0.672	0.181	0.245	1.48	0.849	-0.14	-0.423
TGGCAAAGTTCAAAGGTAACGTAAGTATCCACAC	4.03	6.21	5.81	4.22	7.78	3.41	-0.0262	5.01	4.04
AGCTCTAGGTAAAGTTCAGTGAAAGATCGATAGA	2.32	1.94	2.58	1.43	0.97	0.941	-0.0509	1.08	1.6
AGTCAAAGTTCACTAGGTAAAGTAAGATTCAGCT	3.32	4.93	5.48	4.25	4.02	1.75	0.0953	3.34	3.61
CCTACTGGGCCACAAAAGGTCATTGATTCAGTGA	4.58	4.47	3.91	0.362	4.76	3.73	0.921	3.98	1.92
TCATATAGGTAAATGCTAGGTGAAAGACCGATCT	0.314	0.683	0.454	1.44	1.15	1.32	0.328	0.73	0.112
TCGAGTAGGTTAGTCAGGGCATTCAGCCAACATA	0.896	-0.14	0.189	0.358	-0.156	1.1	0.314	2.59	0.685
TCGAGTAGGTTACTCGGGGCATTCAGCCAACATA	0.524	0.206	0.191	0.42	0.372	1.76	-0.17	3.33	0.557
CCTACTGGGCCACGAAAGTTCATTGATTCAGTGA	3.23	2.04	2.29	1.34	1.46	1.74	-0.104	3.51	4.01
GCTAGCAAGCCATTTGGGTCACTCAATGACGGGC	1.36	0.373	0.621	-0.364	0.56	1.51	0.353	-0.0244	-0.322
CCTTACGGGTCACGACGTTATAGCACGACGAGCG	3.34	5.56	5.15	0.951	6.26	2.99	0.181	3.73	0.722
TAGCCTAGGTCGTGGGCCAGTATACCACGCGAAC	0.693	0.842	0.996	-0.872	0.851	0.795	-0.254	-0.199	-0.53
ATCGAAAGGTCTAGGTGAGTATAGAGAAAGGGAA	1.12	1.23	1.3	0.133	0.532	0.835	0.338	0.435	-0.115
ATCTCTAGGTAACACTCAGTTCAGTGAAGAACGC	1.27	0.926	0.875	1.05	0.63	1.64	1.38	1.97	2.25
ACTAGTTGGTCAGCTGTGGTCACACACAATTCGG	1.25	0.489	0.965	0.13	0.281	1.77	0.0925	0.029	0.0683
ACTATCAGTTGACTTAGGGCAACCGATACGACGC	0.986	0.641	1.1	0.226	0.399	1.46	0.315	–	0.169

Sequence	PBM binding z-score [1]	PBM binding z-score [2]	PBM binding z-score [3]	PBM binding z-score [4]	PBM binding z-score [5]	PBM binding z-score [6]	PBM binding z-score [7]	PBM binding z-score [8]	PBM binding z-score [9]
ATCTCAAGGTAAAGATAGTTCAGTGAATGCAAAT	0.976	1.03	1.11	0.292	0.564	1.53	0.311	–	0.351
TAGCCTAGGTCAGATCGGGCCAGTATTCGCTATA	2.1	2.86	3.71	-0.442	1.37	4.14	-0.138	–	-0.518
ACTCGGACGACAAAGGTCAGAGCTACGCCAGTGA	4.21	4.65	4.6	-0.0196	4.83	2.75	-0.0567	–	0.688
CCTCGGAGGACAACAGGAGGACAGAGCTGCCAGA	1.1	1.11	1.41	-0.107	0.167	1.61	0.577	–	0.157
GCTAGTTCGTCAGTAAAAGGTCACACACCGGTCG	5	5.12	4.64	2.51	5.36	3.72	1.98	–	2.88
GCTGCTAGGTCAGGCTGGTCAGCTAACGGGTACG	2.55	2.75	4.34	0.391	1.07	1.63	0.201	–	-0.177
TCTGCTAGGTCTACGATGGTCAGCTAATCTGCTA	-0.552	-0.506	-0.409	0.00299	-0.775	-1.43	-1.26	–	-1.28
CCTAGTTAGTCAAGGTCACACACGCTATAGGTAC	4.28	4.36	4.31	2.45	4.3	4.27	4.29	–	3.3
GCGAGTGGGGCAAAGCAGGTTACCATAAGGTTGG	1.29	0.324	0.332	-0.292	0.339	2.93	0.0981	–	-0.134
GCAGACCGGTGAAACGCAGGTAACTCAGGGTGGC	-0.498	-0.367	-0.32	-1.11	-0.345	0.683	-0.854	–	-0.771
ATCTCTAGGTAAAGTGCAGTGAAAGATCGATAGA	0.108	0.474	0.497	0.0332	0.222	0.316	-0.174	–	-0.0309
TCTGCTAAGTCAGTTGGTCAGCTAACGAGCTGCC	-0.3	-0.611	-0.521	-0.0698	-0.61	-0.628	-0.977	–	-0.941
CAGACTAGGTCACGAAAGGTCAAAGTCGAATGAC	5.63	7.9	8.73	2.27	8.34	4.96	2.29	–	4.05
GATACAGGGTCAGCTAGAGACCAGAGTATGGAAA	2.5	4.48	4.19	0.915	3.99	2.5	0.211	–	0.881
AGTCAAACTTCACTAGGTAACGTAAGATTCAGCT	-0.374	0.121	0.346	0.238	-0.0168	0.342	0.203	–	-0.395
TCAGACAGGTGATGGTAACTCAGGTACGCAGTCG	0.401	0.447	0.147	0.843	0.688	0.659	0.545	–	0.532
CTCGAAAGGTAGTGCTCAGGTGAGTATACCAAAC	-0.0122	-0.12	0.0951	-0.0232	-0.198	1.61	0.482	–	-0.438
AGAACGAGGGCACGCTGAGTAGATAGCAGAGTAG	0.843	1.94	2.23	1.58	1.45	1.58	-0.259	–	0.46
GCAGACAGGTGAAACGCAGGTAACTTAGGGTGGC	0.119	0.872	0.154	-0.334	0.754	1.55	-0.353	–	-0.61
TCATCTAGGTAAACAGGTGAAAGTCCGTAAGTTA	0.582	0.394	0.147	1.26	0.645	0.888	0.459	–	0.0533
TAGCCTAGGTCATTCAGGGGCCAGTGTAGAAAGC	3.6	6.11	4.75	1.83	3.15	3.58	0.809	–	1.58
ATATGCAGGTTACATCCGGGTCATTCAGGCTATG	2.86	4.04	2.1	0.784	3.53	3.97	2.19	–	2.77
TCGAGTAGGTGAGGGGCATTCAGAATGGCGTCGA	0.716	-0.0952	-0.106	0.0823	0.442	0.268	-0.559	–	-0.687
CGAACTAGGTCATTGACAGGACCGTGAATAGTAA	2.09	3.59	3.95	2.37	2.17	2.32	0.476	–	1.15
TTGCCTAGGTCATGCGGGCCAGTATAGTGTCGGC	2.96	3.93	4.33	0.791	2.76	3.08	0.807	–	0.421
TCTAGTTGGTCCAAGGTCACACACTCGAAATGCG	4.11	4.07	3.8	2.01	4.39	4.31	4.14	–	3.22
CCTTACGGGTCACGAGGTTACAGCACGACGAGCG	4.03	6.15	5.42	1.87	7.09	4.16	1.69	–	1.89

— the supplement of paper PMC6555819
